An excerpt weighted towards active compounds, which were near 2.4% of everything screened.
TDP1 block = qHTS Assay for Inhibitors of Tyrosyl-DNA Phosphodiesterase (TDP1) | Tyrosyl-DNA phosphodiesterase 1 (Homo sapiens), Q9NUW8 | recombinant TDP1, AlphaScreen DNA substrate cleavage | Potency, µM (top dose mostly 130 µM), hits mostly inhibitors | actives 0.28% (n = 350,000); further: nearly all actives have a fitted effect of over 40% in size
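Recombinant E. coli-expressed Tdp1 (1 nM) preincubated with compound 15 min at RT, then 5'-biotin/3'-phosphotyrosine-FITC DNA substrate (15 nM) added for 5 min. AlphaScreen beads (10 ug/ml) added, 10 min RT; tyrosine-FITC cleavage read as signal loss.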
FEN1 inh = qHTS Assay for the Inhibitors of Human Flap endonuclease 1 (FEN1); Recombinant FEN1 flap cleavage, fluorescence, 15 min; AID 588795, 2011; Potency, µM (doses to about 114 µM), hits mostly inhibitors; actives 0.35% (n = 390,000); P39748; further: nearly all actives have a fitted effect of over 65% in size
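In this screen, 50 nM flap DNA substrate was added to 10 nM FEN1 pretreated with compound for 15 min at room temperature; cleavage was followed with reads at 0 and 15 min, and Hill fitting gave concentration–response parameters.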
POLI inh = qHTS for Inhibitors of Polymerase Iota; DNA polymerase iota (Homo sapiens), Q9UNA4; Pol iota fluorescent replication assay, 10 min; Potency, µM (titrated, usually from 115 µM), hits mostly inhibitors; actives 1% (n = 390,000); AID 588590, 2011
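Fluorescent replication assay read twice, at 0 min and 10 min after adding 50 nM (final) substrate. Enzyme (10 nM) and compounds were first incubated 15 min at room temperature; enzyme-free buffer wells were negative controls.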
Pol kappa inh-1 = qHTS for Inhibitors of Polymerase Kappa; DNA polymerase kappa (Homo sapiens), Q9UBT6; purified Pol kappa, fluorescent DNA synthesis assay, 10 min; Potency, µM (doses to about 107 µM), actives largely listed as inhibitors; actives 0.53% (n = 400,000)
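First, compounds were pin-transferred onto 10 nM Pol kappa. After 15 min at room temperature, substrate was added to 50 nM final. Fluorescence was then measured kinetically at 0 and 10 min.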
Pol eta inh-1 = qHTS for Inhibitors of Polymerase Eta; recombinant Pol eta, fluorescent DNA replication assay; actives 1.2% (n = 390,000); DNA polymerase eta (Homo sapiens), Q9Y253; Potency, µM (highest dose often 114 µM), usual class: inhibitors
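Pol eta at 10 nM preincubated with compounds 15 min at room temperature; reaction started with fluorescent substrate (50 nM final) and read kinetically at 0 and 10 min.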
Pol beta inh = qHTS Assay for Inhibitors of DNA Polymerase Beta | P06746 | Pol beta primer extension/strand displacement, fluorescence kinetic | Potency, µM (titrated, usually from 114 µM), usual class: inhibitors | actives 1.3% (n = 340,000) | AID 485314, 2010
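Kinetic readout of DNA synthesis with strand displacement by Pol beta. Compound and 10 nM enzyme sit 15 min at room temperature; 50 nM substrate starts the reaction, read immediately and at 10 min.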
GALK inh confirm = Confirmation Assay for Inhibitors of Human Galactokinase (GALK) | shares compounds with Pol eta inh-1 | Potency, µM (titrated, usually from 115 µM), usual class: inhibitors | actives 70% (n = 150) | purified GALK, Kinase-Glo ATP depletion luminescence
GALK redox cs = Confirmatory Assay for Inhibitors of Human Galactokinase (GALK): Phenol-HRP redox assay counterscreen | shares compounds with Pol eta inh-1 | Phenol red-HRP H2O2 redox cycling, absorbance 600 nm | Potency, µM (titrated, usually from 115 µM), most hits filed as inhibitors | actives 40% (n = 150) | AID 2035, 2009
HEK293 tox = Secondary Assay for Inhibitors of Human Galactokinase (GALK): HEK-293 Cell Viability Assay. shares compounds with Pol eta inh-1. actives 10% (n = 170). Potency, µM (series often up to 46.1 µM), hits mostly inhibitors. AID 2547, 2010. HEK-293 viability, ATP luminescence (CellTiter-Glo), 24/48 h
Pol kappa inh-2 = qHTS for Inhibitors of Polymerase Kappa: Confirmatory Assay for Cherry-picked Compounds; shares compounds with Pol eta inh-1; purified Pol-kappa, fluorescent strand-displacement substrate; Potency, µM, hits mostly inhibitors; actives 76% (n = 920)
Pol eta inh-2 = qHTS for Inhibitors of Polymerase Eta: Confirmatory Assay for Cherry-picked Compounds | shares compounds with Pol eta inh-1 | actives 64% (n = 2,600) | Potency, µM, usual class: inhibitors | Pol eta primer extension, TAMRA/BHQ fluorescence, 10 min
Numbers stand for hits; n = inactive; u = inconclusive; x = no result shown; ! = not confirmed by another sample; [ ] = another dose, or the depositor's remark. The call rests on the fitted dose curve; in most records, active means well fitted curve in the direction sought with a large enough effect; inconclusive means small, poorly fitted or top-dose-only effect, or another doubt; inactive means no such curve, though single readings can be large; an effect the other way counts as inactive or inconclusive.

SMILES	TDP1 block	FEN1 inh	POLI inh	Pol kappa inh-1	Pol eta inh-1	Pol beta inh	Pol eta inh-2	others
CCc1ccc(C(=O)NNC(=S)Nc2ccc(S(N)(=O)=O)cc2)s1	n	n	n	n	u	n	x
CCCCN(CCCC)c1ccc(C=Nc2ccc(/C=C/c3ccnc4ccccc34)cc2)cc1C	x	n	n	n	x	x	x
Cc1ccccc1OC(C)C(=O)NCCNC(=O)C(C)Oc1ccccc1C (stereo not given)	n	n	n	n	x	x	x
CCOC(=O)C1CCN(c2nc(N)c3c(N)nc(SCC(=O)O)cc3c2C#N)CC1	28µM	45µM	25µM	35µM	7.1µM	28µM	x	GALK inh confirm=67µM;GALK redox cs=19µM;HEK293 tox=n
COc1ccc(-c2nnc3n2N=C(c2cc(OC)ccc2OC)CS3)c(OC)c1	n	x	x	x	x	x	x
CC(C)C[C@H](NC(=O)[C@H](CCCCN)NC(=O)[C@H](CCC(N)=O)NC(=O)[C@H](Cc1cnc[nH]1)NC(=O)[C@H](Cc1cnc[nH]1)NC(=O)[C@@H](N)C(C)C)C(=O)N[C@H](C(=O)N[C@@H](Cc1ccccc1)C(=O)N[C@@H](Cc1ccccc1)C(=O)N[C@@H](C)C(=O)N[C@@H](CCC(=O)O)C(=O)N[C@@H](CC(=O)O)C(=O)N[C@H](C(=O)NCC(=O)N[C@@H](CO)C(=O)N[C@@H](CC(N)=O)C(=O)N[C@@H](CCCCN)C(=O)O)C(C)C)C(C)C	n	x	x	n	x	x	x
COc1ccc(OC)c(NC(=O)c2nc(SCc3ccc(F)cc3)ncc2Cl)c1	n	n	n	n	n	n	x
COc1cc(C(=O)OC(C)C(=O)NC2CCCCC2C)c([N+](=O)[O-])cc1OC (stereo not given)	x	n	n	n	n	x	x
CC(C)(CO)C(O)C(=O)NCCCC(=O)O (stereo not given)	x	x	x	n[19.4 µM]	x	x	x
O=C(O)c1ccc(/C=N/NC(=O)c2cc3ccccc3cc2O)cc1	n	u	16µM	50µM	22µM	x	u
CCOC(=O)C[C@H]1c2cc(F)ccc2S(=O)(=O)N1Cc1cc(OC)c(OC)c(OC)c1	x	n	n	n	x	x	x
CN1CCN(c2ncc3nc(-c4ccc(Cl)cc4)c(=O)n(Cc4ccc(F)cc4)c3n2)CC1	x	x	x	n	x	x	x
COc1ccc(C2=NN(C(=O)CCCC(=O)O)C(c3cn(-c4ccccc4)nc3-c3ccccc3)C2)cc1 (stereo not given)	x	n	20µM	u	n	u	u	Pol kappa inh-2=0.38
O=C(OCC#CCSc1nnc(-c2cccc3ccccc23)o1)c1sc2ccccc2c1Cl	n	x	x	x	x	x	x
O=C(OC1CCOC1=O)c1ccc(Cl)c(S(=O)(=O)N2CCCCC2)c1 (stereo not given)	n	n	n	n	n	u	x
O=C(O)c1ccc(-c2ccc(Cl)cc2Cl)o1	n	n	n	n	n	n	x
O=C(ONc1ccc(N=NC(=O)c2ccccc2O)cc1)c1ccccc1	n	n	n	n	50.1µM	n	u
COCCCN(C(=O)c1cc(-c2ccco2)nc2ccccc12)c1c(N)n(Cc2ccccc2)c(=O)[nH]c1=O	x	n	40µM	u	25µM	x	u
COC1=CC(=Cc2c(N)n3nc(CC(=O)N4CCOCC4)sc3nc2=O)C=C(OC)C1=O	n	n	22.4µM	79.4µM	20µM	u	u
COc1ccc(-c2csc(NC(=O)c3ccccc3F)n2)cc1	x	n	n	n	n	n	x
COc1ccccc1NC(=O)C(=N\O)/C(C)=N/O	u	n	u	u	14µM	45µM	85
O=[N+]([O-])c1c(Nc2ccccn2)cc(Cl)c2nonc12	n	u	u	u	u	u	54
COc1ccc(C(=O)C(CCCCC(CN(C)C)C(=O)c2ccc(OC)cc2)CN(C)C)cc1 (stereo not given)	n	n	n	n	n	n	x
Cc1cc(/C=C2/C(=O)N(C)C(=S)N2C)c(C)n1C1CC1	n	n	n	n	n	n	x
COc1cc(OC)c(C(=O)CCCCN2CCC3(CC2)NC(=O)NC3=O)cc1NS(=O)(=O)c1ccc(C(F)(F)F)cc1	n	x	x	n[19.4 µM]	x	x	x
SMILES	TDP1 block	FEN1 inh	POLI inh	Pol kappa inh-1	Pol eta inh-1	Pol beta inh	Pol eta inh-2	others
C[C@@H](CCc1ccccc1)NC[C@H](O)c1ccc(O)c(C(N)=O)c1	n	x	x	n[19.4 µM]	x	x	x
O=C1/C(=C/c2ccc(C(=O)O)cc2)CCC/C1=C\c1ccc(C(=O)O)cc1	n	n	u	n	8.9µM	n	30
S=c1[nH]nc(Cc2sc(-c3ccccc3)nc2-c2ccccc2)o1	n	n	n	n	n	n	x	GALK inh confirm=33.5µM;GALK redox cs=n;HEK293 tox=n
Cc1ccc(S(=O)(=O)Nc2ccccc2C(=O)Nc2nc(-c3ccc(F)cc3)cs2)cc1	n	n	u	u	89µM	n	u
O=C(O)Cc1sc(N/N=C\c2ccccc2)nc1-c1ccccc1	n	n	u	n	40µM	n	48	Pol kappa inh-2=27
CC(=O)Nc1ccc2cc3ccc(NC(C)=O)cc3nc2c1	n	u	u	n	u	n	x
COc1ccc2cc([S+]([O-])Cc3ncc(C)c(OC)c3C)nc2c1	x	x	x	n	x	x	x
CC(C)(C)n1ncc2c(=O)n(Cc3ccccc3Cl)cnc21	x	n	n	n	x	x	x
Cc1ccc(NC(=O)N2CCC(N3CCN(Cc4ccccc4)C(=O)C3=O)CC2)cc1Cl	n	n	n	n	n	n	x
CC(=O)Nc1ccc(NC(=S)NC(=O)/C=C/c2ccco2)cc1	x	50µM	u	45µM	28µM	n	60
Cc1oc2c(cc(NS(=O)(=O)c3ccc(C(C)C)cc3)c3ccccc32)c1C(=O)O	n	u	u	u	45µM	50µM!	u	Pol kappa inh-2=u
Nc1c(C=C2C=CC(=O)C=C2)c(=O)nc2sc(CC(=O)N3CCOCC3)nn12	n	n	n	n	u	n	76
CCOC(=O)c1ccccc1NC(=O)c1ccc2c(SCC(=O)O)c3c(nc2c1)CCCC3	x	n	n	n	50µM	n	76

Screening results: PubChem, National Center for Advancing Translational Sciences (NCATS)
